Source: PubChem BioAssay (National Center for Advancing Translational Sciences (NCATS))
Sm TGR inh: inhibitors of Schistosoma mansoni thioredoxin glutathione reductase; Q962Y6; purified TGR, DTNB reduction, TNB absorbance 405 nm; Potency, µM (highest dose often 114 µM), inactives show at the top dose activity change, negative = inhibition, actives largely listed as inhibitors; 360,000 compounds, 3% hits; note: nearly all actives have a fitted effect of over 60% in size
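Kinetic colorimetric format: TGR-catalysed, NADPH-driven DTNB reduction monitored via TNB absorbance. Enzyme dispensed at 20 nM; compound exposure 15 min at room temperature before reaction start.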
Marburg entry inh: Marburg virus entry inhibition | AID 540276 | Marburg virus pseudotyped entry inhibition, cell reporter | Potency, µM (titrated, usually from 37.8 µM), inactives show at the highest dose activity change, negative = inhibition, hits mostly inhibitors | 300,000 compounds, 1.8% hits; calls by dose curve; tested in HEK293 cells
RE007 growth inh: less growth of the S. pombe RE007 Vpr strain. S. pombe RE007 Vpr strain, BacTiter-Glo ATP luminescence, 24 h. Potency, µM (series often up to 92.2 µM), inactives show top-dose activity change, negative = less growth, most hits filed as inhibitors. 360,000 compounds, 0.21% hits. AID 651644; active = well fitted falling curve with a large enough effect; inconclusive = small, poorly fitted or top-dose-only effect; inactive = no such curve, though single readings can be large or run the other way; note: nearly all actives have a fitted effect of over 50% in size
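Fission yeast strain RE007, carrying one chromosomally integrated HIV-1 vpr copy, was seeded at OD 0.01 in PMG+AL medium with 23 nL pinned compound. After 24 h at 30 °C and 99% humidity, viability was read by BacTiter-Glo luminescence.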
LASV entry inh: inhibitors of Lassa virus binding or cell entry; AID 540256; 300,000 compounds, 1.2% hits; Potency, µM (titrated, usually from 37.9 µM), without a hit: at the top dose activity change, negative = inhibition, usual class: inhibitors; Lassa virus pseudotype entry inhibition, cell reporter; calls by dose curve; tested in HEK293 cells; note: nearly all actives have a fitted effect of over 50% in size
FMDV inh: blocks foot and mouth disease virus | FMDV antiviral cell-based qHTS | Potency, µM (series often up to 57.9 µM), for inactives: top-dose activity change, negative = inhibition, most hits filed as inhibitors | 410,000 compounds, 1.2% hits | AID 1159524; calls by dose curve; tested in HEK293T cells; note: read-out not given here; nearly all actives have a fitted effect of over 45% in size
HCV inhibitor: inhibitors of hepatitis C virus infection; Potency, µM (series often up to 41.8 µM), inactives show at the top dose activity change, negative = inhibition, usual class: inhibitors; 340,000 compounds, 3.4% hits; AID 651820; Huh7.5.1 HCVcc-Cre infection, luciferase reporter, 44 h
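Infectious HCVcc-Cre (~0.5 moi) was added to cells just after compound, with cells seeded 4 h earlier at 1,000 per well. Luciferase activity after 44 h culture reported infection; substrate was incubated 15 min at room temperature before reading.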
* hit, by the source's call; u = inconclusive; x = no result given; [ ] = remark or other dose. An excerpt weighted towards active compounds, which were near 7.2% of everything screened. Unless noted, calls come from the whole dose curve; as a rule, active = well fitted curve in the direction sought with a large enough effect; inconclusive = small, poorly fitted or top-dose-only effect, or another doubt; inactive = no such curve, though single readings can be large; an effect the other way counts as inactive or inconclusive. % is set by controls: 0 for no effect and ±100 for the full control effect; potency is the fitted concentration of half-maximal effect.

SMILES	Sm TGR inh	Marburg entry inh	RE007 growth inh	LASV entry inh	FMDV inh	HCV inhibitor
CCCCCc1c(-c2cccc(F)c2)ncn1CCc1ccccc1OC	x	x	u	x	22µM*	x
CCN(c1ccccc1)S(=O)(=O)c1ccc(OC)c(NC(=O)CNCCc2ccccc2)c1	14%	u	6%	u	-22%	7.1µM*
O=S(=O)(Nc1ccc(C(F)(F)F)cc1)c1ccc2c(c1)OCCO2	6%	0%[46.1 µM]	x	-15%[46.1 µM]	28%	x
CC1=NN(c2ccc(Cl)cc2)C(=O)/C1=C\c1cccn1-c1ccc(S(N)(=O)=O)cc1	-17%	-3%	x	2%	40µM*	5%
NCCCCNS(=O)(=O)c1cccc2c(Cl)cccc12	x	4µM*	x	x	x	x
Cc1ccc(S(=O)(=O)Nc2nc(-c3ccccc3)cs2)cc1	-22%	-13%	-2%	27%	15%	3%
COc1ccc(NC(=O)COc2ccccc2Cl)cc1S(=O)(=O)N1CCCCC1	-1%	u	29%	u	-6%	10µM*
CCCCCCCn1ccc(O)c(CC(=O)OC)c1=O	3%	11%[46.1 µM]	25%	6%	0%	10%
O=C(CCl)Nc1ccc(S(=O)(=O)Nc2nccs2)cc1	20µM*	u	-3%	u	-12%	u
COCC1CCCCN1C(=O)c1cc(COc2ccc3ncccc3c2)on1 (configuration not stated)	3%	x	12%	x	u	-2%
COc1ccccc1CN=Cc1[nH]c2ccc(Br)c(Cl)c2c1O	11µM*	-28%	-17%	-16%	-3%	-1%
O=c1[nH]c(=S)ccn1C1OC(CO)C(O)C1O (configuration not stated)	x	x	5%	x	-12%	30%
COC(=O)C1CCCCN1Cc1nc(N(C)C)c2ccccc2n1 (configuration not stated)	x	x	x	x	-3%	x
O=S(=O)(/N=C(/Nc1ccc(Cl)c(S(=O)(=O)N2CCOCC2)c1)c1ccc(F)cc1)c1ccccc1	5%	u	-8%	u	25%	-15%
Cc1ccc(C)c(N2CCN(C3CCCC(C)C3)CC2)c1 (configuration not stated)	-2%	5µM*	-13%	u	u	-22%
CS(=O)(=O)N(Cc1ccccc1)c1ccccc1C(=O)Nc1ccccc1C(=O)NCc1ccco1	1%	4.1µM*	-14%	-2%	-23%	-15%
COc1cc(Nc2ncc3c(C)nc(-c4cccc(Oc5ccccc5)c4)n3n2)cc(OC)c1OC	x	x	x	3.1µM*	x	x
O=C(Nc1ccccc1)c1cc(C2CCCN(C(=O)c3ccccc3)C2)on1 (configuration not stated)	x	x	-5%	x	39%	x
CCCOc1ccc(C(=O)N(Cc2ccc(N(C)C)cc2)CC2CCCO2)cc1 (configuration not stated)	u	-15%[46.1 µM]	x	u	44%	x
C=CCOC(=O)C(=O)/C=C/c1csc2ccccc12	28µM*	x	15%	x	-4%	26%
CC(C)C[C@H]1CNC(=S)N1C[C@H]1CCCN1C[C@H](CC(C)C)N1C[C@H](Cc2ccc(O)cc2)N(CC2CCCCCC2)C1=S	x	x	8%	x	-21%	x
Cc1cc(C(=O)CSc2nnnn2C)c(C)n1C1CC1	-10%	x	10%	x	49%	-9%
CN(C)c1ccc(-[n+]2c(-c3ccccc3)cc(-c3ccccc3)cc2-c2ccccc2)cc1	x	u	-2%	u	32µM*	7.1µM*
CCCNC(=O)c1csc(Nc2cccc3ccccc23)n1	-4%	x	-3%	x	-13%	5%
CC[C@H](C)[C@H](NC(=O)OCc1ccccc1)C(=O)OCC(=O)N1CCN(c2ccc(OC)cc2)CC1	x	x	-6%	x	-25%	13µM*
SMILES	Sm TGR inh	Marburg entry inh	RE007 growth inh	LASV entry inh	FMDV inh	HCV inhibitor
Cc1nc(SCc2nc3ccccc3[nH]2)c2oc3ccc(Br)cc3c2n1	x	x	x	x	35µM*	x
CCOC(=O)c1cccc(NC(=O)Cn2nc3c(cc2=O)CCCC3)c1	-1%	x	x	14%[46.1 µM]	-2%	x
CCOc1ccc(-c2nn(CC(=O)NC3CCCC3)c3c2cnc2ccc(F)cc23)cc1	5%	x	x	0%[46.1 µM]	28%	x
COc1ccc(-c2nc(CS(=O)CC(=O)NC3CCCC3)c(C)o2)cc1OC (configuration not stated)	20µM*	x	-10%	x	6%	0%
O=C1c2ccccc2N2C(=O)c3ccccc3C2N1Cc1ccco1 (configuration not stated)	14µM*	-24%	3%	-18%	-27%	-14%
COc1ccc(NC(=O)c2ccco2)cc1S(=O)(=O)N1CCCCC1	-1%	1%	21%	-5%	11%	-28%
c1ccc(CNc2ccnc(-c3cccnc3)n2)cc1	x	x	x	x	-9%	x
COc1cc(NC(=O)COc2cccc3c2OC(C)(C)C3)cc(OC)c1OC	-5%	x	-12%	x	22µM*	u
CCC(C)NC(=O)c1[nH]c2cc(OC)ccc2c1Sc1ccc(C)cc1 (configuration not stated)	-7%	1%[46.1 µM]	x	-7%[46.1 µM]	30%	x
COc1ccc(CNC(=O)c2cnc3sc(N4CCC(C)CC4)nn3c2=O)c(OC)c1	9%	x	x	10%[46.1 µM]	-36%	x
Cc1cccc(/C=C2/Sc3ccc(C(=O)NCCCN4CCOCC4)cc3NC2=O)c1	0%	x	x	x	x	x
Cc1ccc(NC(=O)C2CC(=O)N(Cc3ccccc3)C2)cc1S(=O)(=O)N1CCCCCC1 (configuration not stated)	-3%	u	6%	u	u	8.9µM*
COCCNCC1C(Oc2ccc(Cl)cc2)C(=O)N1c1ccccc1C (configuration not stated)	4%	u	-5%	-19%	-18%	5%
Cc1cc(Nc2c(C)n(C)n(-c3ccccc3)c2=O)n2c(nc3ccccc32)c1C#N	22µM*	x	-4%	x	-4%	u
O=C(Nc1ccn(Cc2c(F)c(F)cc(F)c2F)n1)c1ccc(COc2ccc(Cl)cc2Cl)o1	-16%	u	-7%	u	u	13µM*
Cc1nnc(SCC2=C(C(=O)O)N3C(=O)C(NC(=O)COc4ccccc4)C3SC2)s1 (configuration not stated)	7.9µM*	10%[46.1 µM]	-7%	14%	-15%	-5%
CCN(CC)S(=O)(=O)c1ccc(N/N=C/c2cccnc2)nc1	1%	x	-5%	x	5%	0%
CCCCC(=O)Nc1nc(C)c(-c2csc(Nc3cc(OC)ccc3OC)n2)s1	-9%	x	13%	x	-3%	10µM*
CCOC(=O)c1ccc(NC(=O)CN(c2ccc(C)cc2)S(=O)(=O)c2c(C)noc2C)cc1	4%	11µM*	x	u	-22%	x
O=C(OCc1ccc([N+](=O)[O-])cc1)C1CC(=O)N(CCc2ccccc2)C1 (configuration not stated)	-7%	11%	1%	15%[46.1 µM]	1%	8%
COC(=O)c1ccc(NC(=O)C2(S(=O)(=O)c3ccc(C)cc3)CC2)cc1	0%	u	x	4%[46.1 µM]	-12%	x
